Our source for the composite z-score and z-score values is PubChem BioAssay.

The test system of assay [1] is Plasmodium falciparum Sir2 (PF13_0152, Sir2A). The assay is described as follows: pfSir2 binders on small-molecule microarrays, primary screen, biochemical, small-molecule microarray, 635 nm fluorescence (AID 1098).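 Further: score merges spot fluorescence intensity with its signal-to-noise ratio.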 To be noted: small-molecule microarray binding, fluorescence 635 nm; higher = more signal.
A short description of assay [2]: small-molecule microarray binders of probe aDKK1, primary screen, biochemical, biotinylated probe, 635/667 nm fluorescence (AID 1099).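 Further: score merges 667nm spot fluorescence with signal to noise across triplicate slides.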 To be noted: higher = more signal.
Assay [3] in a line: small-molecule microarray binders of probe aCHRDL2, primary screen, biochemical, biotinylated probe, 635/667 nm fluorescence (AID 1100). Conditions: higher = more signal.
Assay [4] is described as follows: splicing luciferase reporter signal modulators, primary screen, spliceosome inhibition project, cell-based, HEK293, splice +/- reporter (AID 1101).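 Further: HEK293 cells carrying a splicing-competent luciferase reporter gene; test concentration not given here.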 To be noted: luminescence, 24 h, higher = more signal, called active from +8 up or from −8 down. (A reporter such as luciferase makes a cellular process visible.)
The target of assay [5] is Fibroblast growth factor 10 (Homo sapiens) (UniProt O15520). Kind of assay: FGF10 binders on small-molecule microarrays, primary screen, biochemical, small-molecule microarray, 635 nm fluorescence (AID 1102). To be noted: FGF10 binding, fluorescence 635 nm, higher = more signal.
In assay [6] the test system is glycogen synthase kinase-3 (GSK3A per assay name; protocol says GSK3B). The assay is described as follows: GSK3 binders on small-molecule microarrays, primary screen, biochemical, small-molecule microarray, 635 nm fluorescence, GSK3A (AID 1103). Further: the record names both GSK3A and GSK3B. To be noted: small-molecule microarray binding, fluorescence 635 nm; higher = more signal.
The target of assay [7] is Epidermal growth factor receptor (Homo sapiens) (UniProt P00533). Kind of assay: EGFR binders on small-molecule microarrays, primary screen, biochemical, small-molecule microarray, 635 nm fluorescence (AID 1104).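 Further: score merges 667 nm emission intensity with spot signal to noise over triplicate slides.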 Conditions: EGFR binding, higher = more signal.
In assay [8] the target is Follistatin-related protein 3 (Homo sapiens) (UniProt O95633). The assay is described as follows: FSTL3 binders on small-molecule microarrays, primary screen, biochemical, small-molecule microarray, 635 nm fluorescence (AID 1105).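 Further: score merges emission near 667 nm and signal to noise per printed spot across three slides.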 To be noted: FSTL3 binding, higher = more signal.
The target in assay [9] is Dickkopf-related protein 1 (Homo sapiens) (UniProt O94907). The assay is described as follows: DKK1 binders on small-molecule microarrays, primary screen, biochemical, small-molecule microarray, 635 nm fluorescence scan (AID 1106).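 Further: score merges emission near 667 nm with signal to noise over three replicate slides.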 To be noted: DKK1 binding, higher = more signal.
The test system of assay [10] is Inhibin beta A chain (activin A). The assay is described as follows: INHBA (activin A) binders on microarrays, primary screen, biochemical, small-molecule microarray, 635 nm fluorescence scan (AID 1107).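 Further: mouse activin A protein probed at 4.33 µg/mL on printed slides; score merges bound-protein fluorescence near 667 nm with spot signal-to-noise.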 To be noted: small-molecule microarray binding, higher = more signal.
Assay [11] has as its system Human papillomavirus type 1a protein E7 (residues 44-93). Kind of assay: HPV1a E7 fragment binders on microarrays, primary screen, biochemical, small-molecule microarray, residues 44-93, 635 nm fluorescence (AID 1108).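 Further: E7 fragment applied at 1 µg/mL in TBST for 1 h at 4 C; score combines spot fluorescence with its signal to noise ratio.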 Conditions: small-molecule microarray binding, fluorescence 635 nm; higher = more signal.
A short description of assay [12]: modulators of HCV replicon luciferase signal, primary screen, HCV replication inhibitor project, Huh7 cells, luciferase reporter (AID 1109).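 Further: huh7 hepatoma cells harbouring a luciferase neomycin HCV replicon reporter; luciferase luminescence as measure of HCV replicon replication; test concentration not given here.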 Conditions: 48 h, higher = more signal.
In assay [13] the target is Left-right determination factor 2 (Homo sapiens) (UniProt O00292). The assay is described as follows: LEFTY2 binders on small-molecule microarrays, primary screen, biochemical, small-molecule microarray, 635 nm fluorescence scan (AID 1110). Conditions: LEFTY2 binding, higher = more signal.
The target in assay [14] is Calmodulin-1 (Homo sapiens) (UniProt P0DP23). Kind of assay: CALM1 binders on microarrays, EGTA buffer, profiling panel, biochemical, small-molecule microarray, Cy5-labelled CALM1 (AID 1111).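 Further: labelled calmodulin applied in Tris saline Tween buffer holding calcium plus EGTA and DTT.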 Conditions: Cy5-CALM1 binding fluorescence, higher = more signal.
The target is the same in assay [15]. Kind of assay: calcium-bound CALM1 binders on microarrays, profiling panel, artefact control for SMM control-protein annotation, biochemical, small-molecule microarray, Cy5-labelled CALM1, plus calcium (AID 1112).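 Further: score merges spot fluorescence with signal to noise from triplicate slides.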 Conditions: Cy5-CALM1 binding fluorescence, higher = more signal.
Assay [16] can be described thus: small-molecule microarray binders of probe aWnt5a, primary screen, biochemical, biotinylated probe, 635/667 nm fluorescence (AID 1113).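 Further: score merges 667 nm fluorescence intensity with signal-to-noise per printed feature.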 To be noted: higher = more signal.
The nature of assay [17]: small-molecule microarray binders of probe aShh, primary screen, biochemical, biotinylated probe, 635/667 nm fluorescence (AID 1114).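 Further: probe is biotin-labelled aShh protein from a stem cell growth factor screen; measures binding of labelled protein to compounds printed on the slide; score merges feature fluorescence at 667 nm with signal-to-noise.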 Conditions: higher = more signal.
Assay [18] is described as follows: small-molecule microarray binders of probe aNog, primary screen, biochemical, biotinylated probe, 635/667 nm fluorescence (AID 1115).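 Further: probe is biotinylated aNog protein used at 0.15 µg/mL for 1 h at 4 C; z-score combines 667 nm fluorescence of each spot with its signal to noise.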 Conditions: higher = more signal.
The target in assay [19] is Torsin-1A-interacting protein 1 (Homo sapiens) (UniProt Q5JTV8). The assay is described as follows: LAP1 binders from COS7 cell lysate, primary screen, small-molecule microarray, 635/667 nm fluorescence (AID 1116). Conditions: COS7-hLAP1 lysate binding, 635 nm fluorescence, higher = more signal.
Assay [20] concerns the target Alpha-bungarotoxin (Bungarus multicinctus) (UniProt P60615). The assay is described as follows: alpha-bungarotoxin binders on microarray, profiling panel, artefact control for SMM control protein annotation, biochemical, small-molecule microarray, Alexa647 label, 635/667 nm fluorescence (AID 1117). Conditions: alpha-BTX-A647 binding fluorescence, higher = more signal.

Molecules are shown by their SMILES. Where “and” joins values, the source holds several entries; their conditions need not be identical. Identical values can stand only once. Calls of active or inactive are those of the source.

Torsin-1A-interacting protein 1 (Homo sapiens), sequence (Q5JTV8 whole entry, looked up): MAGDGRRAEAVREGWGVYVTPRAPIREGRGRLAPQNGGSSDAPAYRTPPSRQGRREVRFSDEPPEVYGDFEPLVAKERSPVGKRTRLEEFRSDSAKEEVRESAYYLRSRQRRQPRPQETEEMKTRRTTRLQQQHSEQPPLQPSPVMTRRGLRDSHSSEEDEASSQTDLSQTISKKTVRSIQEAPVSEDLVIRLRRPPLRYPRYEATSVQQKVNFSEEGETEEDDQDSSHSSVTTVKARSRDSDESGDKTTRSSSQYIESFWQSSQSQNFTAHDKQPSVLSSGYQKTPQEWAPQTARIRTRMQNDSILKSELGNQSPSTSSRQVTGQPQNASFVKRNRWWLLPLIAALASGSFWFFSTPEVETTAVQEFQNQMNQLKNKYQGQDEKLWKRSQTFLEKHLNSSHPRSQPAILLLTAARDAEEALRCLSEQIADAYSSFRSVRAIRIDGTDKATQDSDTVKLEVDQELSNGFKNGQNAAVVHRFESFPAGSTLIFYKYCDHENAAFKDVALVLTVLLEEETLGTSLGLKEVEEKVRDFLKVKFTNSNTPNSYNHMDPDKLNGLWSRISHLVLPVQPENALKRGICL
Follistatin-related protein 3 (Homo sapiens), sequence (O95633 whole entry, looked up): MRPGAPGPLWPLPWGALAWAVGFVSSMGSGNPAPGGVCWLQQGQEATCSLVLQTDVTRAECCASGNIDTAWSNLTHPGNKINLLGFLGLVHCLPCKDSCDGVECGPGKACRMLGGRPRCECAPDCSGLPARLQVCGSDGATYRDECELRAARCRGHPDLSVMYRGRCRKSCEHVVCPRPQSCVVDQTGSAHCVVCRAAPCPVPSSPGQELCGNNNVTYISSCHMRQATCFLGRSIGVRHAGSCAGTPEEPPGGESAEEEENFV
Left-right determination factor 2 (Homo sapiens), sequence (O00292 whole entry, looked up): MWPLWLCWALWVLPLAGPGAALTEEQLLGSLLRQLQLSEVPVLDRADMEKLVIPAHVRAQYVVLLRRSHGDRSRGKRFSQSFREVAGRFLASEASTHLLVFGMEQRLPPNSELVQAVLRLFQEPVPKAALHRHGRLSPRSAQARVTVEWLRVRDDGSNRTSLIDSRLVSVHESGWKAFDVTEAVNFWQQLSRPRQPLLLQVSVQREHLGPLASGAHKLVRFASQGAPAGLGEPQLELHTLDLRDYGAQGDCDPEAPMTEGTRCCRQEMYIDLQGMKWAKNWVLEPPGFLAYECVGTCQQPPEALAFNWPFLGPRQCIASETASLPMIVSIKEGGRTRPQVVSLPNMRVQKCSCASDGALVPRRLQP
Epidermal growth factor receptor (Homo sapiens), sequence (P00533 whole entry, looked up): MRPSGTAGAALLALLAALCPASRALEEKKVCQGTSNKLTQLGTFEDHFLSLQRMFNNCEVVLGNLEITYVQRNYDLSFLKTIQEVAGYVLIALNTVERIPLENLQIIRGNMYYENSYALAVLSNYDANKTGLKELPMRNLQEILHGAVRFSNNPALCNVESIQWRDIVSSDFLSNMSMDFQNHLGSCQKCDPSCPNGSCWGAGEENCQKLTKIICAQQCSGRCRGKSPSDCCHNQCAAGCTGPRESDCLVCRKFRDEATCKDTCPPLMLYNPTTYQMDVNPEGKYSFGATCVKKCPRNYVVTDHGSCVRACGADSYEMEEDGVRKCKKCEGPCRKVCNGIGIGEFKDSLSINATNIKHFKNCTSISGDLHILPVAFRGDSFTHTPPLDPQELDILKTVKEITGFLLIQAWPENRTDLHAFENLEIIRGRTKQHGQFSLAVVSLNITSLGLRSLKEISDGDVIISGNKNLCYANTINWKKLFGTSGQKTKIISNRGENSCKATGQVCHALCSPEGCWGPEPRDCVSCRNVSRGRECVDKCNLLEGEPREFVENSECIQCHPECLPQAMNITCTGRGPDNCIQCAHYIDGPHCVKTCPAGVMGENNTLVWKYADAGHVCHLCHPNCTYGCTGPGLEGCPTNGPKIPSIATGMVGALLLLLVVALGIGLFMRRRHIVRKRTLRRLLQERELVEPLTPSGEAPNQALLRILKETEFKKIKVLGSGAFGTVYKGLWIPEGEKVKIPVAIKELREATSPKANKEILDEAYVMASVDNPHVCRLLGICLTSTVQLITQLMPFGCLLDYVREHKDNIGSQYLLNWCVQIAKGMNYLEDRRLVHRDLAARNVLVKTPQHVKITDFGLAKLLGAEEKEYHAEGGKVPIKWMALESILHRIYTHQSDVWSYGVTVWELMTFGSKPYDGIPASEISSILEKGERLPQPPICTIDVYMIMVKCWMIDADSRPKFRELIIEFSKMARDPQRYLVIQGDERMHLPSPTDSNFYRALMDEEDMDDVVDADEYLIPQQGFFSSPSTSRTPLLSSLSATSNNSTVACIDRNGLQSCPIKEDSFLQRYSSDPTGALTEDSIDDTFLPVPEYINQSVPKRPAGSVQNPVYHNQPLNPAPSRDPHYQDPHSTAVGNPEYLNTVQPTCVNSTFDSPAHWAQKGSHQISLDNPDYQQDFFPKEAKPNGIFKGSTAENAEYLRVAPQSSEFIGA
Alpha-bungarotoxin (Bungarus multicinctus), sequence (P60615 whole entry, looked up): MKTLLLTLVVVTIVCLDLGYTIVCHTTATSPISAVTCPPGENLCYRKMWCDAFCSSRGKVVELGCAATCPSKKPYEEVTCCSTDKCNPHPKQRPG
Dickkopf-related protein 1 (Homo sapiens), sequence (O94907 whole entry, looked up): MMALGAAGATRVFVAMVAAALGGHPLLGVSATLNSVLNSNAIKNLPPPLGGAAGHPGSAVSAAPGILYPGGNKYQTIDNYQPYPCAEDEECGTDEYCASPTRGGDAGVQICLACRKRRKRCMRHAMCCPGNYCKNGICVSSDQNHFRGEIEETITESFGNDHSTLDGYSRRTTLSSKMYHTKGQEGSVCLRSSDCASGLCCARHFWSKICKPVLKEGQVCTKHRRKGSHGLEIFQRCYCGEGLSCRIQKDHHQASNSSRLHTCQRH
Fibroblast growth factor 10 (Homo sapiens), sequence (O15520 whole entry, looked up): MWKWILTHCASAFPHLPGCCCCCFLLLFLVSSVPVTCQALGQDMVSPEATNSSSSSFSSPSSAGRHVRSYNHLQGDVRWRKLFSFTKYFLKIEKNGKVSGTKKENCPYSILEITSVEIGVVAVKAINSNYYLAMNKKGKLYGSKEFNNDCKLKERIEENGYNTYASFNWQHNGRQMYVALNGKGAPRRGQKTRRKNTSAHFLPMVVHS

Consider `C#CCCCON=C1C[C@@H](O)[C@@H](O)[C@@H]2[C@@H]3C(=O)N(C4CCCCC4)C(=O)[C@@H]3CC[C@H]12`, for which the composite z-score in [1] is 0.72; in [2], 0.149; in assay [3], -0.0642; in assay [5], 0.402; in assay [6], 0.355; in [7] it was 0.217. Also, the composite z-score was determined as 0.348 in assay [8]; 0.0938 in [9]; 0.24 in assay [10]; 0.774 in [11]; 0.16 in assay [13]; 0.974 in assay [14]. For the same compound, the composite z-score in assay [15] is 0.244; in assay [16], 0.454; in [17], -0.0177; in assay [18], -0.134; in [19] it was 0.104; in assay [20] it was 2.51. For the same compound, the z-score in [4] is -0.285 (inactive); in assay [12] it was -0.147.
As to `CC(C)C(=O)N[C@@H]1CCCN1C(=O)C=Cc1ccccc1`, the composite z-score was 0.98 in assay [1]; -0.311 in assay [2]; -0.469 in assay [3]; 0.419 in [5]; 0.883 in assay [6]; 0.432 in [7]. The composite z-score in assay [8] was 0.709; in assay [9], 0.47; in [10], -0.172; in assay [11], 0.734; in assay [13], 0.85; in assay [14], 0.0331. The composite z-score is -1.12 in assay [15]; -0.0704 in assay [16]; -0.138 in assay [17]; 0.173 in assay [18]; 0.587 in assay [19]; 0.289 in [20]. Further, the results for the z-score in [4] and in assay [12] were 0.655 (inactive) and -1.05, respectively.
In the case of `C=CCN(CCCC)C(=O)C1N(C(C)(C)CO)C(=O)C2C(C(=O)O)C3C=CC21O3` (stereo not given), the composite z-score was 0.645 and 0.0697 in assay [1]; -0.188 and -0.123 in assay [2]; 0.717 and 0.644 in assay [3]; -1.84 and -0.834 in [5]; -2.07 and -1.67 in assay [6]; -1.97 and -1.42 in [7]. For the same compound, the composite z-score in assay [8] was -2 and -2.8; in assay [9], -2.4 and -1.9; in assay [10], -3.85 and -3; in assay [11] it was -1.32 and -1.36; in [13] it was -3.24 and -2.31; in [14], -0.742 and -0.335. Also, the composite z-score in assay [15] is 1.1 and 0.491; in assay [16], -0.297 and -0.169; in assay [17] it was -0.0626 and -0.23; in assay [18], -0.0094 and 0.125; in assay [19] it was -1.24 and -2.03; in assay [20] it was -1.41 and -0.821. Besides, the z-score in [4] is 0.395 (inactive) and 0.383 (inactive); in assay [12], -0.299 and 0.145.
As for `CCN1C(=O)[C@H]2[C@H]3[C@H](O)[C@H](O)CC(=NOC)[C@@H]3CC[C@H]2C1=O`, the composite z-score is 0.767 in [1]; -0.0904 in [2]; -0.0826 in assay [3]; -0.0502 in [5]; -0.595 in [6]; 0.1 in assay [7]. In addition, the composite z-score in [8] was -0.0407; in [9] it was 0.179; in assay [10], 0.39; in assay [11], -0.524; in assay [13] it was 0.256; in assay [14], -0.472. Also, the composite z-score in [15] is -0.266; in assay [16], -0.147; in assay [17], 0.13; in assay [18] it was -0.122; in assay [19] it was 0.262; in assay [20], 0.178. Also, the z-score in [4] was 0.302 (inactive); in assay [12] it was 0.964.
In the case of `COC(=O)[C@@]1(Cc2ccccc2)[C@H]2c3cc(C(=O)N(C)C)n(C[C@H](O)CO)c3C[C@H]2CN1C(=O)c1ccccc1`, the composite z-score is 0.544 and 0.831 in assay [1]; 0.781 and 0.66 in assay [2]; 0.761 and 1.21 in assay [3]; -0.397 and 0.483 in assay [5]; -0.137 and -0.227 in [6]; -0.647 and 0.374 in assay [7]. The composite z-score was -0.397 and 0.0048 in [8]; -0.907 and -0.236 in assay [9]; 0.985 and 1.1 in assay [10]; 1.13 and -0.569 in [11]; -0.724 and 0.396 in assay [13]; 0.205 and 2.39 in assay [14]. The composite z-score in [15] was 0.696 and 0.624; in [16] it was -0.0346 and 0.0297; in assay [17], 1.03 and 0.0469; in assay [18], 0.373 and 1.04; in assay [19] it was 2.36 and 1.1; in assay [20], -0.33 and 0.13. The z-score in assay [4] is -2.37 (inactive) and 1.46 (inactive); in assay [12], -0.38 and -0.668.
